Where “and” joins values, the source holds several entries; their conditions need not be identical. Identical values can stand only once. This is part of a sample that, as a whole, favours compounds with a hit. Of some 79,000 tested, about 15% had one in any assay. Unmarked numbers belong to inactive results. Calls of active or inactive are those of the source. Rule as the data show it: active = growth inhibition above about 70%; inactive = the rest.

Experiment [1] in a line: NCI Yeast Anticancer Drug Screen. Data for the rad50 strain (AID 155).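 Also: 0% = growth of vehicle-only cultures of the same strain.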 The note with it: S. cerevisiae rad50 strain growth inhibition, active compounds read high; at 50.0 µM unless noted. In short, it runs like this:
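Genetically altered yeast (DNA repair pathway); compound treatment; growth inhibition vs vehicle ctrl.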

A short description of experiment [2]: NCI Yeast Anticancer Drug Screen. Data for the mec2-1 strain (AID 157). The settings on record: S. cerevisiae mec2-1 strain, active compounds read high; at 50.0 µM unless noted. In short, it runs like this:
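Vehicle-treated cultures served as reference for growth inhibition of compound-exposed mec2-1 yeast.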

Experiment [3] can be described thus: NCI Yeast Anticancer Drug Screen. Data for the sgs1 mgt1 strain (AID 161).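 Also: 0% = growth of cultures given vehicle only.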 The settings on record: S. cerevisiae sgs1 mgt1 strain, active compounds read high; at 50.0 µM unless noted. In short, it runs like this:
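Mutant yeast exposed to compound; growth scored against vehicle-only wells.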

Experiment [4] in a line: NCI Yeast Anticancer Drug Screen. Data for the cln2 rad14 strain (AID 165).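 Also: 0% = growth equal to vehicle treated cultures.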 The settings on record: S. cerevisiae cln2 rad14 strain, active compounds read high; at 50.0 µM unless noted. In short, it runs like this: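 Each compound was tested on cln2 rad14 yeast. Inhibition of growth was calculated against vehicle-exposed controls.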
Experiment [5] can be described thus: NCI Yeast Anticancer Drug Screen. Data for the bub3 strain (AID 167). The note with it: S. cerevisiae bub3 mutant strain, active compounds read high; at 50.0 µM unless noted. In short, it runs like this: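 Yeast carrying a defined mutation is treated with each compound, and growth is compared with that of vehicle-exposed cells to give inhibition.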
Experiment [6] is described as follows: NCI Yeast Anticancer Drug Screen. Data for the mlh1 rad18 strain (AID 175). The settings on record: S. cerevisiae mlh1 rad18 strain growth inhibition, active compounds read high; at 50.0 µM unless noted. In outline: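 Vehicle-treated cultures served as the reference for growth inhibition in a yeast strain carrying DNA damage repair alterations exposed to each compound.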

With `CC(=O)NC1=NC(=O)/C(=C/c2ccc3c(c2)OCO3)N1C`, the growth inhibition is 4.7% in experiment [1]; 2.85% in experiment [2]; -3.3% in experiment [3]; 3% in experiment [4]; 5.5% in experiment [5]; 10.9% in experiment [6].

`C/C(=C\CNc1nc(Cl)nc2nc[nH]c12)CO`: the growth inhibition in experiment [1] is -12.3%; in experiment [2], -5.6%; in experiment [3] it was -32.6%; in experiment [4], 3.6%; in experiment [5], -0.4%; in experiment [6], -8.4%.

In the case of `Nc1nc(-c2cc(Br)ccc2N=NN2CCCCC2)nc2ccc(Br)cc12`, the growth inhibition was 82.2% (active) in experiment [1]; 37.2% in experiment [2]; 79.5% (active) in experiment [3]; 46% in experiment [4]; 22.3% in experiment [5]; 70.8% (active) in experiment [6].

For the compound `CCCCOC(=O)NC(=O)c1cn(CCCOC(=O)NCCCCCCNC(=O)OCCCn2cc(C(=O)NC(=O)OCCCC)c(=O)[nH]c2=O)c(=O)[nH]c1=O`, the growth inhibition was -1.1% in experiment [1]; 2.75% in experiment [2]; -4.2% in experiment [3]; 24.6% in experiment [4]; -6.35% in experiment [5]; -33.1% in experiment [6].

In the case of `CC1=C2CC(C)(C)/C=C\C(=O)/C(C)=C\C3=C[C@H](C)C[C@]3(O2)C1=O`, the growth inhibition is 60.8% in experiment [1]; 71.2% (active) in experiment [2]; 72.8% (active) in experiment [3]; 40.4% in experiment [4]; 64.4% in experiment [5]; 79.8% (active) in experiment [6].

In the case of `Oc1ccc(Br)cc1/C=N/c1nc2ccccc2s1.Oc1ccc(Br)cc1/C=N/c1nc2ccccc2s1.[Cu]`, the growth inhibition in experiment [1] is 38%; in experiment [2], 40.9%; in experiment [3], 0.05%; in experiment [4] it was 15.3%; in experiment [5], -0.25%; in experiment [6] it was 43.5%.

On to `CCN1C(=O)C(=O)C(c2ccccc2)(c2ccccc2)C1=O`, for which the growth inhibition in experiment [1] was -6.3%; in experiment [2], -3.65%; in experiment [3], -4.65%; in experiment [4], -21.6%; in experiment [5], 2.9%; in experiment [6], 46.9%.

Turning to `CC1(C)CC(O)CC(C)(C)N1`, the growth inhibition in experiment [1] is 2.9%; in experiment [2], -8.7%; in experiment [3], -1.6%; in experiment [4] it was -2.6%; in experiment [5], -1%; in experiment [6] it was 1.9%.

As for `CSC(=NC(=O)c1ccccc1)SCCSC(=NC(=O)c1ccccc1)SC`, the growth inhibition was 6.45% in experiment [1]; -7.35% in experiment [2]; 2.8% in experiment [3]; 33.6% in experiment [4]; -3.65% in experiment [5]; 6.35% in experiment [6].

As to `CS(=O)(=O)c1cccc(C(=O)O)c1`, the growth inhibition in experiment [1] was 12.4%; in experiment [2], 7.65%; in experiment [3], 4.05%; in experiment [4], -16.1%; in experiment [5], 1.35%; in experiment [6], -18%.

Turning to `Cc1nc2[nH]ncc2c(=O)n1-c1ccccc1Cl`, the growth inhibition was 6% in experiment [1]; -4.1% in experiment [2]; 5.95% in experiment [3]; 5.35% in experiment [4]; 3.75% in experiment [5]; 9% in experiment [6].

As for `Cn1c(=O)[nH]c(=O)c2nc(-c3ccccc3)cnc21`, the growth inhibition in experiment [1] is -11.9%; in experiment [2] it was 12.3%; in experiment [3], 2.55%; in experiment [4] it was -13.6%; in experiment [5] it was -2.7%; in experiment [6], -0.65%.

`O=C1OC(c2ccccc2)=N/C1=C\c1ccccc1`: the growth inhibition in experiment [1] is -24% and 23.1%; in experiment [2], -12.6% and 10.6%; in experiment [3], -15.5% and 20.9%; in experiment [4], -5.7% and -23.2%; in experiment [5], 3.9% and -15.2%; in experiment [6] it was -8.7% and 26.8%.

On to `CNC(=O)C1C(=O)NC(=O)C1=C1CCCC1` (stereo not given), for which the growth inhibition was 11.2% in experiment [1]; -1.1% in experiment [2]; 4.8% in experiment [3]; -58.8% in experiment [4]; 8.1% in experiment [5]; -14.6% in experiment [6].

For `CC(=O)C12C[C@](C#N)(N3CCCCCC3)C1C=Cc1ccccc12` (stereo not given in full), the growth inhibition in experiment [1] was -56%; in experiment [2], -29.6%; in experiment [3] it was -46.1%; in experiment [4], -51.5%; in experiment [5] it was -21.5%; in experiment [6], -56.4%.

Regarding `O=c1oc(=O)c2cc3c(=O)oc(=O)c3cc12`, the growth inhibition in experiment [1] is -21.4%; in experiment [2] it was 11.1%; in experiment [3], -6.75%; in experiment [4], -28%; in experiment [5], 7.1%; in experiment [6] it was -5.6%.

Consider `CCOC(=O)C1=C(C)NC(c2ccco2)=C(C#N)C1c1cccc([N+](=O)[O-])c1` (stereo not given), for which the growth inhibition was 59.8% in experiment [1]; 33.4% in experiment [2]; 66% in experiment [3]; 68.7% in experiment [4]; 63.6% in experiment [5]; 70.8% (active) in experiment [6].

Take `CC1CC(C)OC(c2ccc(Cl)cc2)O1` (stereo not given): the growth inhibition was 20.8% in experiment [1]; 14.5% in experiment [2]; 17.2% in experiment [3]; -28.8% in experiment [4]; -2.15% in experiment [5]; 19.1% in experiment [6].

For the compound `CCOC(=O)CCN(CCC(=O)OCC)N(C)C`, the growth inhibition was 2.55% in experiment [1]; -6.45% in experiment [2]; -4.6% in experiment [3]; -8.85% in experiment [4]; 5.8% in experiment [5]; 2.8% in experiment [6].

In the case of `c1ccc(N=NC2(c3ccccc3)CC(c3ccccc3)=NN(c3ccccc3)C2NNc2ccccc2)cc1` (stereo not given), the growth inhibition in experiment [1] is 53%; in experiment [2], 7.8%; in experiment [3], 23.8%; in experiment [4], 17.7%; in experiment [5] it was 6.75%; in experiment [6], 31.7%.
